The whole screen tested about 5,500 compounds, of which about 2,000 (36%) were called active. Inconclusive results (about 18%) are left out. Rule as the data show it: active = normalized growth mostly below about 0.91 (no sharp cut-off); inconclusive = no clear call, values can overlap the other calls; inactive = mostly above about 0.92. This is one part of the list.
Test: chemical genetic growth profiling, strain panel (AID 1159580);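 also: tested at 20 µM; growth read once vehicle control cultures reached saturation at 30 °C; 1 = growth at the plate median or of vehicle wells; lower values mean less growth of the strain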
Details: growth OD

Measured: normalized growth

COc1ccc2c(c1OC)C(=O)OC2[C@H]1c2c(cc3c(c2OC)OCO3)CCN1C (stereo partly drawn)
inactive: S. cerevisiae deletion strains, locus YJR043C, strain POL32, stronger effect = lower value 0.986 | S. cerevisiae deletion strains, locus YJR066W, strain TOR1, stronger effect = lower value 0.973 | S. cerevisiae deletion strains, locus YKL009W, strain mrt4, stronger effect = lower value 0.972 | S. cerevisiae deletion strains, locus YKL068W, stronger effect = lower value 0.99 | S. cerevisiae deletion strains, locus YKL085W, strain MDH1 (second series), stronger effect = lower value 0.991 | S. cerevisiae deletion strains, locus YKL085W, strain MDH1, stronger effect = lower value 0.991 | S. cerevisiae deletion strains, locus YKL160W, strain elf1, stronger effect = lower value 1.01 | S. cerevisiae deletion strains, locus YKL190W, strain CNB1, stronger effect = lower value 0.995 | S. cerevisiae deletion strains, locus YKR001C, strain vps1, stronger effect = lower value 0.985 | S. cerevisiae deletion strains, locus YKR026C, strain gcn3, stronger effect = lower value 1 | S. cerevisiae deletion strains, locus YKR091W, strain srl3, stronger effect = lower value 1.01 | S. cerevisiae deletion strains, locus YLL001W, strain dnm1, stronger effect = lower value 0.973 | S. cerevisiae deletion strains, locus YLL026W, stronger effect = lower value 1.01 | S. cerevisiae deletion strains, locus YLL041C, strain sdh2, stronger effect = lower value 0.995 | S. cerevisiae deletion strains, locus YLR027C, strain aat2, stronger effect = lower value 1.02 | S. cerevisiae deletion strains, locus YLR039C, strain RIC1, stronger effect = lower value 0.997 | S. cerevisiae deletion strains, locus YLR058C, strain SHM2, stronger effect = lower value 1.01 | S. cerevisiae deletion strains, locus YLR102C, strain apc9, stronger effect = lower value 0.994 | S. cerevisiae deletion strains, locus YLR113W, strain HOG1, stronger effect = lower value 0.966 | S. cerevisiae deletion strains, locus YLR221C, strain rsa3, stronger effect = lower value 1 | S. cerevisiae deletion strains, locus YLR258W, strain gsy2, stronger effect = lower value 1.02 | S. cerevisiae deletion strains, locus YLR262C, strain YPT6 (second series), stronger effect = lower value 1.03 | S. cerevisiae deletion strains, locus YLR262C, strain YPT6, stronger effect = lower value 1 | S. cerevisiae deletion strains, locus YLR268W, strain sec22, stronger effect = lower value 0.948 | S. cerevisiae deletion strains, locus YLR320W, strain mms22, stronger effect = lower value 0.975 | S. cerevisiae deletion strains, locus YLR330W, strain CHS5, stronger effect = lower value 0.991 | S. cerevisiae deletion strains, locus YLR342W, strain FKS1 (second series), stronger effect = lower value 1.01 | S. cerevisiae deletion strains, locus YLR342W, strain FKS1, stronger effect = lower value 1.01 | S. cerevisiae deletion strains, locus YLR357W, strain rsc2, stronger effect = lower value 0.997 | S. cerevisiae deletion strains, locus YLR370C, strain arc18, stronger effect = lower value 1.02 | S. cerevisiae deletion strains, locus YLR371W, strain rom2, stronger effect = lower value 0.98 | S. cerevisiae deletion strains, locus YLR384C, strain iki3, stronger effect = lower value 1 | S. cerevisiae deletion strains, locus YLR418C, strain cdc73, stronger effect = lower value 0.984 | S. cerevisiae deletion strains, locus YML016C, strain PPZ1, stronger effect = lower value 1 | S. cerevisiae deletion strains, locus YML032C, strain rad52, stronger effect = lower value 0.99 | S. cerevisiae deletion strains, locus YML120C, strain ndi1, stronger effect = lower value 1.02 | S. cerevisiae deletion strains, locus YML124C, strain tub3, stronger effect = lower value 0.989 | S. cerevisiae deletion strains, locus YMR058W, strain fet3, stronger effect = lower value 1.01 | S. cerevisiae deletion strains, locus YMR078C, strain ctf18, stronger effect = lower value 0.993 | S. cerevisiae deletion strains, locus YMR125W, strain sto1, stronger effect = lower value 1.01 | S. cerevisiae deletion strains, locus YMR129W, stronger effect = lower value 1.01 | S. cerevisiae deletion strains, locus YMR205C, strain PFK2, stronger effect = lower value 0.981 | S. cerevisiae deletion strains, locus YMR223W, strain ubp8, stronger effect = lower value 1.01 | S. cerevisiae deletion strains, locus YMR231W, strain pep5, stronger effect = lower value 1.01 | S. cerevisiae deletion strains, locus YMR307W, strain GAS1, stronger effect = lower value 1 | S. cerevisiae deletion strains, locus YNL067W, strain RPL9B, stronger effect = lower value 0.993 | S. cerevisiae deletion strains, locus YNL071W, strain lat1, stronger effect = lower value 1.02 | S. cerevisiae deletion strains, locus YNL153C, strain GIM3, stronger effect = lower value 1.01 | S. cerevisiae deletion strains, locus YNL183C, strain NPR1, stronger effect = lower value 0.951 | S. cerevisiae deletion strains, locus YNL209W, strain ssb2, stronger effect = lower value 1 | S. cerevisiae deletion strains, locus YNL233W, strain BNI4, stronger effect = lower value 0.999 | S. cerevisiae deletion strains, locus YNL248C, strain rpa49, stronger effect = lower value 0.984 | S. cerevisiae deletion strains, locus YNL250W, strain rad50, stronger effect = lower value 0.985 | S. cerevisiae deletion strains, locus YNL271C, strain bni1, stronger effect = lower value 0.984 | S. cerevisiae deletion strains, locus YNL298W, strain CLA4, stronger effect = lower value 0.992 | S. cerevisiae deletion strains, locus YNL307C, strain MCK1, stronger effect = lower value 0.987 | S. cerevisiae deletion strains, locus YNL322C, strain KRE1 (second series), stronger effect = lower value 1.02 | S. cerevisiae deletion strains, locus YNR049C, strain mso1, stronger effect = lower value 1.01 | S. cerevisiae deletion strains, locus YNR052C, strain pop2, stronger effect = lower value 0.978 | S. cerevisiae deletion strains, locus YOL006C, strain TOP1, stronger effect = lower value 1.07 | S. cerevisiae deletion strains, locus YOL012C, strain htz1 0.809 | S. cerevisiae deletion strains, locus YOL147C, strain pex11, stronger effect = lower value 0.987 | S. cerevisiae deletion strains, locus YOR001W, strain rrp6, stronger effect = lower value 1.02 | S. cerevisiae deletion strains, locus YOR061W, strain CKA2, stronger effect = lower value 1.01 | S. cerevisiae deletion strains, locus YOR069W, strain VPS5, stronger effect = lower value 1 | S. cerevisiae deletion strains, locus YOR070C, strain gyp1, stronger effect = lower value 0.996 | S. cerevisiae deletion strains, locus YOR080W, strain dia2, stronger effect = lower value 1.04 | S. cerevisiae deletion strains, locus YOR083W, strain WHI5, stronger effect = lower value 0.953 | S. cerevisiae deletion strains, locus YOR106W, strain vam3, stronger effect = lower value 1.02 | S. cerevisiae deletion strains, locus YOR136W, strain idh2, stronger effect = lower value 0.995 | S. cerevisiae deletion strains, locus YOR144C, strain elg1, stronger effect = lower value 1 | S. cerevisiae deletion strains, locus YOR184W, strain ser1, stronger effect = lower value 0.976 | S. cerevisiae deletion strains, locus YOR231W, strain MKK1, stronger effect = lower value 0.985 | S. cerevisiae deletion strains, locus YOR265W, strain rbl2, stronger effect = lower value 1.02 | S. cerevisiae deletion strains, locus YOR270C, strain vph1, stronger effect = lower value 1.04 | S. cerevisiae deletion strains, locus YOR290C, strain snf2, stronger effect = lower value 1.02 | S. cerevisiae deletion strains, locus YOR316C, strain cot1, stronger effect = lower value 0.989 | S. cerevisiae deletion strains, locus YPL051W, strain arl3, stronger effect = lower value 1.02 | S. cerevisiae deletion strains, locus YPL078C, strain atp4, stronger effect = lower value 1 | S. cerevisiae deletion strains, locus YPL106C, strain sse1, stronger effect = lower value 1.07 | S. cerevisiae deletion strains, locus YPL240C, strain hsp82, stronger effect = lower value 1.01 | S. cerevisiae deletion strains, locus YPL256C, strain CLN2, stronger effect = lower value 0.984 | S. cerevisiae deletion strains, locus YPR119W, strain clb2, stronger effect = lower value 0.995 | S. cerevisiae deletion strains, locus YPR141C, strain kar3, stronger effect = lower value 0.993 | S. cerevisiae deletion strains, locus YPR163C, strain tif3, stronger effect = lower value 0.984 | S. cerevisiae deletion strains, locus YPR167C, strain met16, stronger effect = lower value 0.986 | S. cerevisiae deletion strains, strain wtn01, stronger effect = lower value 0.967 | S. cerevisiae strains, strain wild type, stronger effect = lower value 1.01

— PubChem BioAssay AID1159580 (chemical genetic matrix, 2015)
